Experimental data from PubChem BioAssay AID1240 (Sanford-Burnham Center for Chemical Genomics, 2008).
About 800 (1.6%) of roughly 50,000 compounds showed an effect of 50% or more. The full list was thinned out, with strong results kept by preference.

Each compound was assayed against Bcl-2-like protein 10 (Homo sapiens) (UniProt Q9HD36) (assay: TR3 peptide-Bcl-B binding displacers, biochemical primary FP assay, phenotype converters (AID 1240;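 further: 0% = Bcl-B with tracer peptide and DMSO and 100% = tracer peptide lacking Bcl-B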)). Details: GST-Bcl-B / FITC-TR3 peptide fluorescence polarization; stronger effect = higher value; compound at 3.75 mg/L.
Sequence of Bcl-2-like protein 10 (Homo sapiens) (Q9HD36 whole entry, looked up): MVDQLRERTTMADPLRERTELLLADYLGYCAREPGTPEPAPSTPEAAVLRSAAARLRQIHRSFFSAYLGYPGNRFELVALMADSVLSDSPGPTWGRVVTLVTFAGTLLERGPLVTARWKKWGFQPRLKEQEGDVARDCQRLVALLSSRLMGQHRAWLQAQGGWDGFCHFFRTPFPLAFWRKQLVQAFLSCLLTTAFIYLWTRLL
`COc1ccc(/C=C2/SC(=Nc3ccc(F)cc3)NC2=O)c(OC)c1` showed a displacement of 11.6%.
For `O=C1NN(c2ccc(Cl)cc2)C(=O)/C1=C\c1ccc(-c2ccc(Cl)c(C(=O)O)c2)o1`, the displacement was 22.1%.
`Cn1c(/C=C/c2cn(C)c3ccccc23)nc2ccccc2c1=O` showed a displacement of 40.9%.
For `COC(=O)c1ccccc1P(C)(C)=O`, the displacement was 1%.
For `Cc1c(Nc2nc3nonc3nc2Nc2cccc(Cl)c2)c(=O)n(-c2ccccc2)n1C`, the displacement was 10%.
With `COc1ccc(CN2CCN(Cc3cc(Br)ccc3O)CC2)c(OC)c1` the displacement was 1.4%.
`COc1ccc2c(c1OC)C(=O)N(c1cccc(Cl)c1)C2=O` showed a displacement of -23.7%.
Compound `O=C(CSc1nc2ccccc2s1)c1ccc2ccccc2c1` has a displacement of 11.9%.
Compound `Cc1cccc(N2C(=O)/C(=C/c3ccc(N(C)C)cc3)SC2=S)c1` has a displacement of -5.4%.
`Cc1ccc(-n2nc3cc(C)c(NC(=O)c4cccc(C)c4)cc3n2)cc1` showed a displacement of 85.1%.
Work on `Cc1ccc(C)c(N2C(=O)C3C4C=CC(C4=C4CCCC4)C3C2=O)c1` (centres undefined) yielded a displacement of 3.8%.
With `CC1CC(C)CN(C(=O)c2ccc(Cl)cc2Cl)C1` (centres undefined) the displacement was -3.8%.
With `O=C(NN1C(=O)/C(=C/c2ccc(O)cc2)SC1=S)c1ccccc1Br` the displacement was -72.2%.
Compound `N#Cc1c(/N=C\c2ccc(N3CCOCC3)c([N+](=O)[O-])c2)sc2c1CCCC2` has a displacement of 81.3%.
Compound `CSc1nnc2c(n1)OC(c1ccc(OCc3ccccc3)cc1)Nc1ccccc1-2` (centres undefined) has a displacement of 7.4%.
`COc1ccc(/C=c2\sc3n(c2=O)C(c2ccc(OC)cc2)C(C(=O)OC(C)C)=C(C)N=3)cc1` (centres undefined) was tested, and the displacement was 10%.
`O=C(Nc1cccc2nsnc12)c1ccc(Br)o1` gave a displacement of 69.6%.
Compound `O=C(NCc1cccnc1)C(=O)N1CCCCC1` has a displacement of -1.4%.
With `CN(C)c1ccc(-c2nc3cc(NC(=O)c4ccccc4Br)ccc3o2)cc1` the displacement was 1.6%.
Compound `Cc1ccc(C)c(S(=O)(=O)Nc2ccc(Cl)cc2)c1` has a displacement of 9%.
`CC(C)C1=NN2C(=N)/C(=C/c3ccc(-c4cccc([N+](=O)[O-])c4)o3)C(=O)N=C2S1` showed a displacement of 173%.
Work on `O=C(Nc1ccc2oc(-c3ccncc3)nc2c1)c1cccnc1` yielded a displacement of 61.6%.
With `N#Cc1c(-c2cccc(Br)c2)c(C#N)c2nc3ccccc3n2c1N` the displacement was 109%.
Work on `CCC(=O)/C(C)=C(\NC(=O)c1ccccc1)c1ccccc1` yielded a displacement of -4.8%.
`CSc1ccccc1NC(=O)CC1Nc2cc(C)c(C)cc2NC1=O` (centres undefined) showed a displacement of -41.6%.
Work on `Cc1ccc(NC(=O)CN(c2ccc(Oc3ccccc3)cc2)S(C)(=O)=O)cc1` yielded a displacement of 5.1%.
With `COc1ccc(/C=C2/SC(=S)NC2=O)cc1OCc1ccc([N+](=O)[O-])cc1` the displacement was 76.9%.
`CCc1ccccc1N1C(=O)/C(=C/c2cc(C)n(C)c2C)C(=O)NC1=S` gave a displacement of 8.1%.
In the case of `Cc1cc(C(=O)N/N=C/c2ccc(Br)c([N+](=O)[O-])c2)n[nH]1`, the displacement was 5.2%.
In the case of `O=c1c2c(nc3cc(-c4ccc(Br)cc4)[nH]n13)CCS2`, the displacement was -9.1%.
Compound `Cc1ccc(-c2nc3ccccc3o2)cc1NC(=O)c1cccc(Cl)c1` has a displacement of 17%.
`Cc1cc(C)cc(N2C(=O)NC(=O)/C(=C\c3cc(Br)ccc3OCC(=O)O)C2=O)c1` gave a displacement of -7.4%.
`C=CCN1C(=O)/C(=C\c2ccc(-c3cc(Cl)cc(Cl)c3)o2)SC1=S` showed a displacement of 1.7%.
`CC(C)CN1C(=O)/C(=C/c2cn(-c3ccccc3)nc2-c2cccs2)SC1=S` showed a displacement of 34.6%.
`Cc1cc(N2C(=O)NC(=O)/C(=C\c3ccc(N(C)C)o3)C2=O)ccc1Br` was tested, and the displacement was 153%.
`CN1CCN(C(=O)CCN2C(=O)c3cccc4cccc(c34)C2=O)CC1` gave a displacement of 18.2%.
In the case of `O=[N+]([O-])c1ccc(/C=N\Nc2nc(-c3ccccc3)c3cc(Cl)ccc3n2)o1`, the displacement was -5.3%.
In the case of `COC(=O)c1ccc(-n2c(C)cc(C=C3C(=O)NC(=S)NC3=O)c2C)cc1`, the displacement was 24.8%.
With `Cc1cc(C(=O)O)ccc1-n1c(C)ccc1C` the displacement was 81.4%.
Work on `O=c1[nH]cc(N=Cc2ccccc2)c(=O)[nH]1` yielded a displacement of -2.8%.
`Cc1ccsc1/C=C1\SC(=S)N(C(C)c2ccccc2)C1=O` (centres undefined) was tested, and the displacement was -6.6%.
`O=[N+]([O-])c1ccc(-c2ccc(/C=C/c3ccc4ccccc4n3)o2)cc1` gave a displacement of 14.8%.
Work on `COC(=O)C1=NN(C(C)=O)C(O)(c2ccccc2)C1` (centres undefined) yielded a displacement of 2.1%.
For `O=C(O)c1cccc(N(CCO)CCO)c1`, the displacement was 6%.
Work on `FC(F)(F)c1ccccc1CN1CCN(C2CCCCC2)CC1` yielded a displacement of 1.4%.
`O=C(NC1CCCCC1)c1ccc(Cl)c(Cl)c1` gave a displacement of 3.3%.
Compound `O=C(NN1C(=O)/C(=C/c2ccc(O)c(O)c2)SC1=S)c1ccccc1Br` has a displacement of 73%.
`CN1C(=O)/C(=C/c2ccc(O)c(O)c2)SC1=S` gave a displacement of 14%.
With `O=C1NC(=O)/C(=C/c2cccnc2)S1` the displacement was 12%.
Compound `Cc1cc(NC(=O)c2cccc(F)c2)ccc1NC(=O)c1ccccc1` has a displacement of -3.3%.
`O=C(COc1ccccc1Cl)Nc1ccc2oc(-c3ccncc3)nc2c1` showed a displacement of 136%.
Work on `O=C(Nc1ccc(NC(=O)c2ccc([N+](=O)[O-])cc2Cl)cc1Cl)c1ccco1` yielded a displacement of -2%.
`O=C(CN1C(=O)CCC1=O)NCCc1ccccc1` gave a displacement of -5.5%.
`CCOC(=O)c1c(NC(=O)C2CCCO2)sc(C(=O)N(CC)CC)c1C` (centres undefined) showed a displacement of -4%.
With `CCOC(=O)C1=C(C)N=c2s/c(=C\c3cccc([N+](=O)[O-])c3)c(=O)n2C1c1ccccc1F` (centres undefined) the displacement was 138%.
`O=C(COc1ccccc1[N+](=O)[O-])Nc1ccc2oc(-c3ccccc3Br)nc2c1` was tested, and the displacement was 5.2%.
`Cc1c(/C=C/c2nc3ccccc3c(=O)n2C)c2ccccc2n1C` gave a displacement of 3%.
With `CCOC(=O)C1=C(C)N=c2s/c(=C\c3ccc(Cl)cc3)c(=O)n2C1c1ccc2c(c1)OCO2` (centres undefined) the displacement was 121%.
For `COc1ccc(N(CC(=O)NC(C)c2ccccc2)S(=O)(=O)c2ccc(C)cc2)c(OC)c1` (centres undefined), the displacement was 2.3%.
In the case of `COc1ccc(Cl)cc1NC(=O)C1=C(C)NC(=S)NC1c1ccc(F)cc1` (centres undefined), the displacement was 11.9%.
`COc1ccc(/C=C(\C#N)c2nc3ccccc3[nH]2)cc1OC` gave a displacement of 11%.
`Cc1cc(NCCCN(C)C)n2c(nc3ccccc32)c1C#N` was tested, and the displacement was -13.5%.
`CCOC(=O)c1c(C)oc2cc(Br)c(OCC(=O)OCc3ccccc3)cc12` showed a displacement of 10.8%.
With `COC(=O)c1sccc1NC(=O)c1cc(-c2cccs2)nc2ccccc12` the displacement was 60.4%.
